# Assay results reported in PubChem BioAssay AID743129 (Broad Institute, 2013).
# Entries with a potency or affinity are not part of this list. Activity calls are given as the source filed them.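 Rule for the calls: active = cytotoxic compounds whose fitted half-maximal concentration is at most twice the highest valid tested dose; inconclusive = flat curve with 30 to 70% cell loss, or poor fit; inactive = the rest, including signal rising instead of falling.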
# Test: HepG2 cell cytotoxicity, dose response, cytotoxicity control, ATP luminescence, dry powder, set 2 (AID 743129)
# Conditions: HepG2 viability, ATP luminescence (CellTiter-Glo), 72 h; series mostly up to 26 µM; activity change, negative = cytotoxicity: at the top concentration
SMILES,"activity change, negative = cytotoxicity",outcome
S=c1[nH]c2ccccc2n1CCOc1ccc(Cl)cc1,-7.15% (inactive),–
c1ccc(OCCn2cnc3ccccc32)cc1,-27.1% (inactive),–
COC(=O)C1=C(C)N(Cc2ccc(Cl)cc2)C(=S)NC1c1ccc(Br)cc1 (stereo not drawn),-1.77% (inactive),–
Cc1ccc(OCCn2cnc3ccccc32)cc1,-2.07% (inactive),–
Cc1ccccc1OCCn1c(=S)[nH]c2ccccc21,-14.9% (inactive),–
CCOc1ccc(OCCn2c(=S)[nH]c3ccccc32)cc1,-26.2% (inactive),–
S=c1[nH]c2cccc(Cl)c2n1CCOc1ccccc1,-3.38% (inactive),–
Cc1cccc(OCCn2c(=S)[nH]c3cc(C(F)(F)F)ccc32)c1,-10.2% (inactive),–
O=c1[nH]c2ccccc2n1CCOc1ccccc1,–,inactive
Cc1ccc(OCCn2c(=S)[nH]c3ccccc32)c(C(C)C)c1,–,inactive
COC(=O)C1=C(C)N(Cc2ccc(Br)cc2)C(=S)NC1c1ccc(OC)cc1 (stereo not drawn),-26.8% (inactive),–
CCOC(=O)c1c(-c2ccc(OC)cc2)csc1NC(=O)CN(C)CC(=O)N(C)C,6.85% (inactive),–
Fc1ccccc1OCCn1c(=S)[nH]c2ccccc21,-13% (inactive),–
CCOC(=O)c1c(-c2ccc(F)cc2)csc1NC(=O)CN1CCN(C)CC1,21.1% (inactive),–
Cc1ccc(OCCn2c(C)nc3ccccc32)cc1,15% (inactive),–
CCOC(=O)c1c(-c2ccc(F)cc2)csc1NC(=O)CN1CCN(CC)CC1,-0.94% (inactive),–
Cc1ccc2c(c1)[nH]c(=S)n2CCOc1ccccc1,29.2% (inactive),–
COC(=O)C1=C(C)N(Cc2ccc(Br)cc2)C(=S)NC1c1ccc(F)cc1 (stereo not drawn),0.837% (inactive),–
COC(=O)C1=C(C)N(Cc2ccccc2)C(=S)NC1c1ccc(Br)cc1 (stereo not drawn),-2.68% (inactive),–
Fc1cccc2c1[nH]c(=S)n2CCOc1ccccc1,12.8% (inactive),–
S=c1[nH]c2ccccc2n1CCOc1ccccc1,-11.9% (inactive),–
Cc1ccc(C(C)C)c(OCCn2c(=S)[nH]c3ccccc32)c1,39.7% (inactive),–
Cc1ccc(OCCn2c(=S)[nH]c3ccccc32)cc1,-23.9% (inactive),–
